Compound activity (PubChem)
TDP1 cell CPT: growth inhibition of DT40 Tdp1-/-;hTDP1 cells with camptothecin (screen for TDP1 inhibitors); Potency, µM (highest dose often 46.2 µM), without a hit: top-dose activity change, negative = growth inhibition, hits mostly inhibitors; chicken DT40 Tdp1-/-;hTDP1 cells + 20 nM CPT, ATP luminescence, 48 h; AID 686979; actives 12% (n = 420,000); also: potency is read from the fitted curve at half-maximal effect; nearly all actives have a fitted effect of over 55% in size
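Cell growth measured by CellTiter-Glo luminescence after a minimum 48 h, 37 C compound exposure with 20 nM CPT in Tdp1-knockout DT40 cells stably expressing hTDP1, seeded 400/well; qHTS titration format.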
ELG1 DNA repair: inhibitors of ELG1-dependent DNA repair in HEK293T cells. HEK293T ELG1-luciferase reporter, luminescence, 16 h; DNA damage induced by 5-fluorouridine. Potency, µM (titrated, usually from 46.1 µM), inactives show top-dose activity change, negative = inhibition, most hits filed as inhibitors. AID 504467. actives 2.3% (n = 330,000); also: potency is read from the fitted curve at half-maximal effect; nearly all actives have a fitted effect of over 55% in size
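Overnight (16 hr) co-exposure of 2,000 cells/well to 5-fluorouridine and compound at 37 °C preceded detection. Luciferase was quantified via ONE-Glo luminescence; loss of signal denotes inhibition.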
TDP1 cell noCPT: qHTS for Inhibitors of human tyrosyl-DNA phosphodiesterase 1 (TDP1): qHTS in cells in absence of CPT. actives 15% (n = 420,000). AID 686978, 2013. Potency, µM (titrated, usually from 46.2 µM), for the others: at the top dose activity change, negative = growth inhibition, actives largely listed as inhibitors. DT40 Tdp1-/- hTDP1 cells, no CPT, ATP luminescence, 48 h; also: potency is read from the fitted curve at half-maximal effect; nearly all actives have a fitted effect of over 55% in size
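Stably hTDP1-transfected Tdp1-null chicken DT40 cells were treated with library compounds minus camptothecin and grown for at least 48 hr at 37 °C, after which cellular ATP was quantified by luminescence.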
IL1B secr inh: inhibitors of inflammasome signaling (IL-1 beta secretion) | AID 743279 | activity change, % at 57.5 µM | THP-1 LPS/ATP IL-1B secretion, AlphaLISA, 16 h; hits give low values | actives 4.7% (n = 360,000); in the data active = activity change below about -50%; inconclusive = mostly about -30% to -49%
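THP-1 cells pretreated 1 hr with compounds (up to 57.5 uM final), then stimulated with LPS (250 ng/mL final) plus ATP (1.25 mM final); secreted IL-1B measured by AlphaLISA after 16 hr, decreased signal indicating inhibition.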
TDP1 block: TDP1 (human) enzyme inhibition | Potency, µM (series often up to 130 µM), without a hit: at the top dose activity change, negative = inhibition, usual class: inhibitors | AID 485290 | recombinant TDP1, AlphaScreen DNA substrate cleavage | actives 0.28% (n = 350,000) | Q9NUW8; also: potency is read from the fitted curve at half-maximal effect; nearly all actives have a fitted effect of over 40% in size
Target sequence (Q9NUW8 whole entry, looked up): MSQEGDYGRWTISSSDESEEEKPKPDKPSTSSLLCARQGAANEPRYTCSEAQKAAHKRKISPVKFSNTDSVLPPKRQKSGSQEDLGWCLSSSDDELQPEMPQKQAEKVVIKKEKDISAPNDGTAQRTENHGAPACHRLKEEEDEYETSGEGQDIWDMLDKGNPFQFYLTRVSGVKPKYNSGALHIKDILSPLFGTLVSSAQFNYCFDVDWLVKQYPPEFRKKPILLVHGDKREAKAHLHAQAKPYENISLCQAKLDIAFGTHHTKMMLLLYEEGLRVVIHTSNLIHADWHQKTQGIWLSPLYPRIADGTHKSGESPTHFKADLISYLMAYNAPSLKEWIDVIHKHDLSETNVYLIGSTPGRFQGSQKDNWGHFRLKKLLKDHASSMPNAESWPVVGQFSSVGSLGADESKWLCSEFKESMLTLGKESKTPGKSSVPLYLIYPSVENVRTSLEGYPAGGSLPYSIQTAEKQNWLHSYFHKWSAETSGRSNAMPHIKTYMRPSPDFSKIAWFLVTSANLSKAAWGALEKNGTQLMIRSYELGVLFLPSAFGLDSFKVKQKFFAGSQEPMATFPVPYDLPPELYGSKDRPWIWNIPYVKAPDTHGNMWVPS
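Enzyme-compound mixtures sat 15 min at room temperature, followed by a 5 min reaction with 15 nM final substrate and 10 min with AlphaScreen beads. Recombinant human Tdp1 was used at 1 nM final.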
Giardia killer: Giardia lamblia killing; AID 540267; Giardia lamblia trophozoite viability; actives 0.15% (n = 340,000); activity change, % at 7.66 µM, hits read low; in the data active = activity change below about -80%; inconclusive = between about -30% and that limit;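 also: parasites exposed to compound for two days anaerobically before the ATP read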
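Compounds were tested on trophozoites seeded at 100 cells/well and held 48 hrs at 37 deg C anaerobically. An ATP-based luminescent kit measured the remaining live cells.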
* = called active by the depositor; i = inactive; ? = inconclusive; . = no result shown; ! = a repeat was not active; [ ] = another dose, or the depositor's remark. An excerpt weighted towards active compounds, which were near 19% of everything screened. Unless noted, calls follow the shape of the dose curve; as a rule, active = well fitted curve in the direction sought with a large enough effect; inconclusive = small, poorly fitted or top-dose-only effect, or another doubt; inactive = no such curve, though single readings can be large; an effect the other way counts as inactive or inconclusive. % is scaled to controls: 0 for no effect and ±100 for the full control effect.

SMILES | TDP1 cell CPT | ELG1 DNA repair | TDP1 cell noCPT | IL1B secr inh | TDP1 block | Giardia killer
O=C(Nc1ccccc1)OCCNC(=O)c1cccc(Br)c1 | 0% | -4% | -25% | 20 | . | 4
CN1OC[C@@H]2CN(C(=O)C(C)(C)C)[C@H](c3cccc(-c4ccccc4)c3)C[C@@H]21 | -20% | . | -6% | -1 | . | -13
Cn1cc(S(=O)(=O)N2CCCCCC2)cc1C(=O)NCc1ccc(Cl)cc1 | ? | . | ? | . | -7% | .
O=C(CCC1CCCCC1)Nc1ccccc1C(=O)N1CCOCC1 | 5% | 9% | -20% | 7 | 5% | -9
Cc1ccc(C(=O)Nc2ccccc2C(=O)N2CCOCC2)cc1[N+](=O)[O-] | -1% | 14% | -28% | 14 | 0% | 2
CCN(CCCNC(=O)c1nn(-c2ccc(OC)cc2)c(=O)c2c1c1ccccc1n2C)c1ccccc1 | -23% | . | -20% | . | -2% | .
Cc1ccc(Cn2cnc3nc4c(cc3c2=O)CC(C)CC4)cc1 (stereo not given) | 21µM* | . | 15µM* | . | 4% | .
COc1ccc(N(CC(=O)N2CCN(c3cccc(C)c3)C(C)C2)S(=O)(=O)c2c(C)n[nH]c2C)cc1 (stereo not given) | ? | ? | ? | -61* | 5% | -9
COc1ccc(C(=O)NC(=S)NCc2ccco2)cc1Br | ? | -8% | ? | i | 10% | -7
CC(=O)OCC(=O)[C@@]12N=C(C)O[C@@H]1C[C@H]1[C@@H]3CCC4=CC(=O)C=C[C@]4(C)[C@H]3[C@@H](O)C[C@@]12C | 4% | . | -9% | . | . | .
COc1ccc(S(=O)(=O)n2cnc3cc(C)c(C)cc32)cc1C | 12µM* | ? | ? | -53* | -1% | -11
Cc1ccc(Cl)cc1NC(=O)c1ccccc1OCC(=O)Nc1ccc(Cl)cc1 | ? | -13% | 5.8µM* | 4 | 1% | 0
CCOc1cccc(CNc2ccc(O)cc2)c1OCc1ccccc1Cl | 13µM* | 18µM* | 12µM* | -5 | 8% | -21
CCCCn1nnnc1C(c1ccccc1)N1CCN(c2ncccn2)CC1 (stereo not given) | ? | . | 21µM* | -19 | . | .
CC(Oc1ccccc1)C(=O)Nc1nc2c(s1)C(=O)CC(C)(C)C2 (stereo not given) | -4% | -19% | -6% | -11 | 0% | -5
CC1CC(C)CN(C(=O)CSc2nc(Cc3cccs3)nc3ccccc23)C1 (stereo not given) | ? | ? | 21µM* | -61* | 6% | -17
CCN(CC)CCNc1ccc(CO)c2oc3cc(Cl)ccc3c(=O)c12 | 23µM* | . | 10µM* | -29 | . | .
C=C(C)C(O)C(CC/C=C(\C)C(=O)OCC)OC (stereo not given) | . | . | . | . | 3%[21 µM] | .
CC1CC(C)CN(C(=O)COC(=O)COc2ccccc2C#N)C1 (stereo not given) | 8% | ? | -2% | -2 | 0% | 33
CC1C/C(=C/c2ccco2)C(=O)/C(=C/c2ccco2)C1 (stereo not given) | . | -19% | . | . | 0% | .
CC1CC(C)CN(C(=O)c2cc(S(=O)(=O)N3CCCCC3)ccc2Cl)C1 (stereo not given) | 16µM* | -9% | 15µM* | 48 | 0% | 7
CCOC(=O)c1c(N)n(-c2ccc(CC)cc2)c2nc3ccccc3nc12 | 23µM* | . | ? | . | . | .
CCOC(=O)c1c(C)[nH]c(CCC(=O)NCc2cc(Br)ccc2OC)c1C | ? | . | 18µM* | . | 8% | .
c1coc(-c2cc3nc(NCc4ccc5c(c4)OCO5)ccn3n2)c1 | ? | . | -18% | -12 | . | .
CNc1ncnc(Sc2nc(N)nc3nc[nH]c23)c1[N+](=O)[O-] | 2.1µM* | . | 4.6µM* | -59* | . | 6
SMILES | TDP1 cell CPT | ELG1 DNA repair | TDP1 cell noCPT | IL1B secr inh | TDP1 block | Giardia killer
CC1CCN(c2ccc(C(=O)NCc3ccco3)cc2[N+](=O)[O-])CC1 | ? | -1% | ? | ? | -1% | 12
CCSc1ncc(Cl)c(C(=O)Nc2ccccc2Cl)n1 | -13% | -4% | ? | 9 | . | ?
O=C(CCNS(=O)(=O)c1cccs1)N1CCN(c2cccc(Cl)c2)CC1 | ? | 2% | ? | -12 | -8% | 4
Cc1cc2c(cc1C)N(C(=O)CCl)CCN2C(=O)CCl | 0.46µM* | . | 0.58µM* | -100* | . | 5
CCn1c(=S)sc2c(=O)n(-c3ccccc3)c(SC)nc21 | ? | 0% | ? | -16 | -3% | -2
COc1ccc(OC)c(N2Cc3cc(C)c(C)cc3C2)c1 | ? | 15% | 26µM* | -1 | 4% | -5
Nc1ccc(N=Nc2ccccc2)c(N)n1 | 9.4µM*! | ? | 11µM*! | -20 | 6% | -17
Cc1sc(NC(=O)c2ccco2)c(C(c2ccccc2)N2CCC(C)CC2)c1C (stereo not given) | 10µM* | ? | 6.5µM* | -22 | 1% | -19
O=C(NCc1cccs1)c1ccc(CSc2nc3ccncc3n2Cc2ccccc2)cc1 | ? | . | 18µM* | . | 5% | .
CC(=O)c1ccc(NC(=O)C(C)OC(=O)c2ccc(Br)o2)cc1 (stereo not given) | ? | 8% | ? | -6 | 0% | -2
COCCn1ccc2c(OCC(=O)Nc3cc(OC)ccc3OC)cccc2c1=O | ? | ? | 15µM* | -10 | 0% | -10
CC(=O)C1CCC2C3CC=C4N(C)C(=O)CCC4(C)C3CCC12C (stereo not given) | -16% | . | -22% | 21 | . | -16
Cc1cccn2c(=O)c(/C=C(\C#N)c3nc4ccccc4n3C)c(Oc3ccc(Br)cc3)nc12 | 10µM* | . | 6.5µM* | . | 2% | .
Cc1ccc(F)cc1NC(=O)N1CCN(c2ccnc3cc(Cl)ccc23)CC1 | ? | ? | ? | -28 | 1% | 20
